Most compounds without a hit are left out; they make up all but 6.3% or so of the library.
RORg inh: blocks mouse ROR gamma transcriptional activity. P51450. Potency, µM (top dose mostly 53.6 µM), inactives show top-dose activity change, negative = inhibition, most hits filed as inhibitors. Drosophila S2 Gal4-RORgamma UAS-luciferase reporter, 20 h. 310,000 compounds, 5.4% hits; further: on the % scale 0 is the no-effect control and ±100 the full control effect; nearly all actives have a fitted effect of over 60% in size
Target sequence (P51450 whole entry, looked up, the tested form may be a part): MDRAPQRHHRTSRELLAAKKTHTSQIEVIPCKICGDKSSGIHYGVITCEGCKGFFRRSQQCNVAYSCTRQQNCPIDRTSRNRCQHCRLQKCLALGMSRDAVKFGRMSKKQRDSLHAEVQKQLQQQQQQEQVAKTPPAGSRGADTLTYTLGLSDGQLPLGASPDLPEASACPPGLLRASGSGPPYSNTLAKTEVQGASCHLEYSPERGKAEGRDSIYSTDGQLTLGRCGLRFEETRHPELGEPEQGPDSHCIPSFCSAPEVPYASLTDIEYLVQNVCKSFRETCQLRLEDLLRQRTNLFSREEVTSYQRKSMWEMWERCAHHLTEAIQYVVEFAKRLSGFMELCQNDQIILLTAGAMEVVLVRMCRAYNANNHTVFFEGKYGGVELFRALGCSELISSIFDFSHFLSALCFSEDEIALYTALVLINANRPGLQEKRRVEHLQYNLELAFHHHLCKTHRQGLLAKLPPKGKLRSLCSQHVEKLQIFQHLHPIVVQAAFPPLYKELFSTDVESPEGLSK
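Luminescence from a UAS-regulated Photinus luciferase reporter in stably transfected Drosophila Schneider cells is measured; decreased signal marks ROR gamma inhibition. Fusion expression is induced by 700 uM copper sulfate for 20 hr.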
ATXN viability: viability counter-screen for ATXN expression inhibitors. S2 cells (HEK-293 line with an ATXN2-luciferase reporter) viability, CellTiter-Fluor protease fluorescence, 24 h. 400,000 compounds, 0.49% hits. Potency, µM (highest dose often 56.7 µM), actives largely listed as cytotoxic; further: nearly all actives have a fitted effect of over 40% in size
TGFb inhibitor: blocks TGF-b signaling | 410,000 compounds, 1.2% hits | HepG2 CAGA-GFP TGF-b/SMAD3 reporter, GFP fluorescence, 18 h; TGF-beta stimulated, 500 pg/mL final | AID 588855 | Potency, µM (top dose mostly 46.1 µM), inactives show top-dose activity, negative = inhibition, most hits filed as inhibitors; further: on the % scale 0 is the no-effect control and ±100 the full control effect; nearly all actives have a fitted effect of over 65% in size
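GFP signal (ex488/em500-530) from TGF-beta-stimulated HEPG2 CAGA-GFP cells, 500 pg/mL final, 18 h at 37 degrees C in DMEM plus 1% FBS, normalized to unstimulated and DMSO-stimulated controls.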
ATXN2 expr inh: inhibitors of ATXN2 expression; 360,000 compounds, 0.72% hits; Potency, µM (top dose mostly 57 µM), for the others: at the highest dose activity change, negative = inhibition, actives largely listed as inhibitors; HEK-293 ATXN2-luciferase reporter, luminescence, 24 h; AID 1745845; further: on the % scale 0 is the no-effect control and ±100 the full control effect; nearly all actives have a fitted effect of over 55% in size
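ATXN2-luciferase reporter cells (luciferase flanked by upstream and downstream ATXN2 gene portions) were treated 24 h at 37 °C with compounds at up to 57 uM. SteadyGlo luminescence gave expression; GF-AFC fluorescence gave viability.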
Gal4-VP16 FLuc: inhibits Gal4-VP16 luciferase reporter, ROR gamma counter-screen; Drosophila S2 Gal4-VP16 UAS-luciferase, luminescence, 20 h; Potency, µM (series often up to 53.6 µM), for the others: at the top dose activity, negative = inhibition, actives largely listed as inhibitors; 310,000 compounds, 3.5% hits;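 further: Gal4-VP16 expression switched on by copper sulfate through the metallothionein promoter; on the % scale 0 is the no-effect control and ±100 the full control effect; nearly all actives have a fitted effect of over 50% in size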
HepG2 tox: counter-screen for TGF-b inhibitors: cytotoxicity in HepG2 cells; HepG2 CAGA-GFP viability, ATP luminescence, 18 h; Potency, µM (top dose mostly 46.1 µM), without a hit: top-dose activity change, negative = cytotoxicity, hits mostly cytotoxic; 410,000 compounds, 0.76% hits
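HepG2 CAGA-GFP cells (1000/well, DMEM with 1% FBS) received compound, then TGF-beta at 500 pg/mL final, and were incubated 18 hours at 37 degrees C. Viability was read by CellTiter-Glo luminescence. Media-only wells were set as complete cell-killing and DMSO as no toxicity.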
An asterisk follows results filed as active; i = inactive; ? = inconclusive; nt = no result shown; [ ] = dose if it differs, or a comment. The call rests on the fitted dose curve; in most records, active means well fitted curve in the direction sought with a large enough effect; inconclusive means small, poorly fitted or top-dose-only effect, or another doubt; inactive means no such curve, though single readings can be large; an effect the other way counts as inactive or inconclusive. Potency means the concentration at half of the fitted maximal effect.

SMILES | RORg inh | ATXN viability | TGFb inhibitor | ATXN2 expr inh | Gal4-VP16 FLuc | HepG2 tox
C(=C\c1nc2ccccc2s1)/c1ccc2c(c1)OCO2 | nt | nt | 4% | nt | nt | -25%
O=C(NC(=S)Nc1cccc2ncccc12)c1ccco1 | ? | i | -13% | -20% | -1% | 0%
CCn1c(=O)c(C(=O)NNC(=O)c2ccccc2Cl)c(O)c2ccccc21 | 7.9µM* | i | -6% | -28% | ? | -16%
COc1ccc(/C=N/NC(=O)c2cccnc2)cc1CSc1nc2ccccc2s1 | ? | i | ? | 2% | 20µM* | -14%
OC[C@H]1NC[C@@H](O)[C@@H](O)[C@@H]1O | -1% | nt | nt | nt | -23% | nt
C=CCN=C1NN=C(c2ccc3c(c2)OCCO3)CS1 | 4.5µM* | i | 1% | ? | 5.6µM* | 7%
Cc1c(NC(=S)N/N=C/c2ccc(Br)cc2)c(=O)n(-c2ccccc2)n1C | ? | i | 9% | -19% | ? | -3%
COc1cccc(/C=N/n2c(C)nc3ccccc32)c1OC | 3.2µM* | i | 3% | 12% | 8.9µM* | -36%
O=C1N/C(=N/O)S/C1=C/c1cccc([N+](=O)[O-])c1 | 16% | i | 12% | nt | -10% | 8%
CN1CC(c2ccccc2)Oc2ccccc2C1=S (centres undefined) | nt | ? | 2% | ? | nt | 0%
NC(c1ccccc1)c1csc(Nc2cc(Oc3ccccc3)ncn2)n1 (centres undefined) | nt | ? | ? | 0% | nt | 11µM*
CNc1cc2c(Nc3cccc(Br)c3)ncnc2cn1 | 13µM* | nt | nt | nt | 13µM* | nt
O=C(NCc1ccccc1Cl)c1ccc(Cn2c(SCc3ccccc3)nc3cccnc32)cc1 | nt | i | ? | -23% | nt | -35%
O=C(CSc1nc2c(cnn2-c2ccc(F)cc2)c(=O)[nH]1)Nc1ccc(Br)cc1 | nt | i | ? | -6% | nt | -20%
CC(C)(C)c1ccc(NC(=S)NCc2cccs2)cc1 | 7.1µM* | i | ? | 28% | 10µM* | -14%
C[C@H](O)C#Cc1ccc2c(c1)O[C@@H](CN(C)Cc1ccc(-c3ccccc3)cc1)[C@H](C)CN([C@@H](C)CO)S2(=O)=O | nt | 16µM* | ? | 20µM* | nt | 7.1µM*
CC(=O)OC1CC(OC(C)=O)[C@]2(C)C(CC(OC(C)=O)[C@]3(C)C2CC[C@@]2(C)C(c4ccoc4)OC(=O)C4O[C@]432)C1(C)C (some centres undefined) | ? | nt | nt | nt | 4% | nt
COc1cc(OC)c2cc(C(=O)N/N=C/c3cccc(OC)c3O)[nH]c2c1 | 2.2µM* | ? | ? | 3.2µM* | 4.5µM* | -22%
Cc1ccc(-n2cccc2/C=C2\C(=N)N3N=C(c4ccco4)SC3=NC2=O)cc1 | -5% | ? | -25% | -16% | 0% | -9%
Cc1cc(NC(=O)CN2C(=O)NC3(CCCCCC3)C2=O)ccc1Br | nt | i | -4% | nt | nt | -23%
CC(/C=C/c1ccccc1)=N/NC(=O)c1cccc(Br)c1 | 2.2µM* | i | -10% | -39%[11.3 µM] | 3.5µM* | -36%
C=CCNC(=O)/C(C#N)=C\c1cc(Cl)c(O)c(OCC)c1 | 3% | i | 10% | 0% | -1% | 8%
Cc1ccc(NC(=O)CCC(=O)NNC(=S)Nc2ccccc2)c(C)c1 | 15% | i | -4% | nt | 3% | 2%
CC(C)CC(N)c1csc(Nc2cc(Oc3ccccc3)ncn2)n1 (centres undefined) | nt | nt | ? | 25µM* | nt | -58%
CC(C)(C)NC(=O)CN(C(=O)CCC(=O)Nc1nccs1)c1ccccc1F | nt | i | 10% | nt | nt | 3%
SMILES | RORg inh | ATXN viability | TGFb inhibitor | ATXN2 expr inh | Gal4-VP16 FLuc | HepG2 tox
CCc1n[nH]c(=S)n1/N=C/C(C)=C\c1ccccc1 | 7.1µM* | i | -27% | nt | 5.6µM* | -12%
O=C(CN1CCc2ccccc2C1)Nc1ccccc1C(F)(F)F | 22% | i | -10% | 0% | 7% | 1%
CCCCOC(=O)c1ccc(NC(=O)Cc2coc3ccc(C(C)C)cc23)cc1 | nt | ? | 11µM* | ? | nt | -39%
Cn1c(=O)cc(SCC(=O)NCc2ccc(F)cc2)c2cc(Cl)ccc21 | nt | i | 1% | -8% | nt | 5%
CCOc1ccc(S(=O)(=O)Nc2ccc3c(c2)CCCN3S(=O)(=O)c2ccc(C)cc2)cc1 | nt | ? | -13% | -28% | nt | 6%
CCOC(=O)C1=C(C)Nc2nnnn2C1c1c[nH]c2ccccc12 (centres undefined) | 49% | nt | nt | nt | 22µM* | nt
S=c1[nH]nc(-c2ccc3ccccc3n2)n1-c1ccc(Cl)cc1 | 1.1µM* | i | -14% | -13% | 1.4µM* | -1%
CN(C)/N=C/c1c(O)ccc2ccccc12 | -2% | i | 11% | 7% | 3% | -1%
Cc1c(NC(=S)N/N=C/C=C/c2ccc([N+](=O)[O-])cc2)c(=O)n(-c2ccccc2)n1C | 3.2µM* | i | -19% | 5% | 11µM* | -2%
COC(=O)C(C)Sc1nnc(-c2ccncc2)o1 (centres undefined) | 5% | i | -8% | 5% | 15% | -2%
COc1ccc(C(=O)NC(=S)NNC(=O)c2ccncc2)cc1Br | nt | ? | 4% | ? | nt | -5%
O=C(/C=C/c1ccc([N+](=O)[O-])cc1)c1ccccc(=O)c1O | nt | nt | 3.2µM* | ? | nt | -31%
Cc1oc(-c2ccccc2NC(=O)C2CCCO2)nc1CNC(=O)c1[nH]c2c(C)ccc(C)c2c1C (centres undefined) | nt | i | nt | nt | nt | nt
COc1nc(N/N=C/c2cc3c(cc2Br)OCO3)nc(N2CCOCC2)n1 | 12% | i | 13% | 6% | -12% | -37%
CCn1c2ccccc2c2cc(/C=N/NC(=O)c3cc(O)cc(O)c3)ccc21 | 1% | ? | 16µM* | -22% | -10% | -52%
Cc1cc(Nc2ccccc2)n(-c2nc3ccccc3[nH]2)n1 | 1.6µM* | ? | ? | ? | 3.5µM* | -5%
CCN1C(=O)/C(=C\C=C2/C=CC=CN2CC)SC1=S | 8.9µM* | nt | ? | 13% | ? | -44%
Cc1cccc(/C(N)=N/OC(=O)c2ccc(F)cc2)c1 | 8.9µM* | i | 4% | 57% | 22µM* | 10%
CCCC1O[C@@H]2CC3C4CCC5=CC(=O)C=C[C@]5(C)C4C(OC(C)=O)C[C@]3(C)[C@]2(C(=O)COC(C)=O)O1 (some centres undefined) | ? | i | 16% | -13% | -8% | 2%
O=c1c(-c2n[nH]c(=S)n2-c2ccccc2)cccn1Cc1cccc(Cl)c1 | 13µM* | i | -3% | -9% | -9% | 8%
S=c1nc[nH]c2c1cnn2Cc1ccccc1 | 22µM* | i | 6% | -10% | ? | 1%
